The assay can be described thus: chemical genetic growth profiling, strain panel (AID 1159580).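 Note: tested at 20 µM; growth read once vehicle control cultures reached saturation at 30 °C; 1 = growth at the plate median or of vehicle wells; lower values mean less growth of the strain.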 Particulars: S. cerevisiae deletion strains, growth OD.
The mark [1] stands for this setting: locus YAL040C, strain CLN3, hits give low values.
Setting [2] is: locus YCL061C, strain MRC1 (second series), hits give low values.
Where [3] appears, read: locus YDR363W, strain ESC2, hits give low values.
Where [4] appears, read: locus YER002W, strain NOP16, hits give low values.
Where [5] appears, read: locus YGR078C, strain PAC10, hits give low values.
Setting [6] is: locus YMR307W, strain GAS1, hits give low values.
[7] abbreviates: locus YNL175C, strain NOP13, hits give low values.
Where [8] appears, read: locus YNL197C, strain WHI3, hits give low values.
Setting [9] is: locus YNL224C, strain SQS1, hits give low values.
[10] abbreviates: locus YOR083W, strain WHI5 (second series), hits give low values.
Where [11] appears, read: locus YPL241C, strain CIN2, hits give low values.

Screen size: about 5,500 compounds; about 2,000 (36%) were called active. About 18% were inconclusive and are not listed. The list shows a part of the results. A number with no mark means an inactive call. Cut-off read from the data, not from the text of the source: active = normalized growth mostly below about 0.91 (no sharp cut-off); inconclusive = no clear call, values can overlap the other calls; inactive = mostly above about 0.92.

On to `CC(C(O)c1ccc(O)cc1)N1CCC(Cc2ccccc2)CC1` (centres undefined), for which the normalized growth runs as follows: (locus YAL013W, strain DEP1, hits give low values) 0.932; under setting [1], 1.03; under setting [2], 0.959; (locus YDR150W, strain NUM1, hits give low values) 0.872 (active); under setting [3], 0.94; under setting [4], 1.01. Moreover, the normalized growth was 1.01 under setting [5]; 0.785 (active) (locus YGR229C, strain SMI1, hits give low values); 0.994 under setting [6]; 0.935 under setting [7]; 1.03 under setting [8]; 1.03 under setting [9]. Besides, the normalized growth by setting is: under setting [10], 1.04; (locus YPL055C, strain LGE1, hits give low values) 0.75 (active); under setting [11], 0.944 (active).

On to `C[C@@H](CN1CCC(Cc2ccccc2)CC1)[C@@H](O)c1ccc(O)cc1`, for which the normalized growth under setting [1] was 1.07; the normalized growth under setting [2] is 0.996; the normalized growth under setting [3] was 1.01; the normalized growth under setting [4] was 1.01; the normalized growth under setting [5] is 0.996; the normalized growth (locus YMR263W, strain SAP30, hits give low values) was 1. Also, the normalized growth reads like this: under setting [6], 1.05; (locus YNL128W, strain TEP1, hits give low values) 1.03; under setting [7], 0.993; under setting [8], 0.999; under setting [9], 1.02; (locus YNL322C, strain KRE1, hits give low values) 0.979. In addition, the normalized growth runs as follows: under setting [10], 1; under setting [11], 0.99.
